From PubChem BioAssay AID2401 (Southern Research Specialized Biocontainment Screening …, 2010)
In all, about 2,200 compounds went through this assay and about 530 (24%) were called active.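 The calls were made as follows: active = inhibition above a set limit at one or more concentrations of the dose series; inactive = inhibition under that limit at every dose.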 Not all results are given here. Entries with a potency or affinity are not part of this list.

Assay: nmpC-GFP reporter counter-screen in S. Typhimurium, dose response, counter-screen for PhoP regulon inhibitor project, Salmonella Typhimurium, GFP fluorescence (AID 2401);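 also: S. typhimurium with Mg-insensitive nmpC-GFP reporter grown at 10 µM Mg2+; drop in reporter fluorescence reflects general culture growth inhibition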
Settings: 4 h; series mostly up to 150 µM
With `CCN1CCN(c2oc(COc3ccc(Cl)cc3)nc2C#N)CC1` the outcome was “inactive”.
With `COc1ccc(NC(=O)C(Sc2nnc(-c3ccncc3)n2-c2ccccc2C)c2ccccc2)cc1Cl` (configuration not stated) the outcome was “inactive”.
With `Cc1ccc(S(=O)(=O)NC2c3cccc4cccc(c34)C2Sc2n[nH]c(N)n2)cc1` (configuration not stated) the outcome was “inactive”.
With `Cc1ccc(S(=O)(=O)N2C(=O)CCC2C(=O)N2CCN(C)CC2)cc1` (configuration not stated) the outcome was “inactive”.
For `Cc1cccc(C=Nc2ccc3c(c2)oc2ccccc23)c1O`, the outcome was “inactive”.
With `COc1ccc2cc(C)c3nnc(SCC(=O)Nc4nc(-c5ccccc5)cs4)n3c2c1` the outcome was “inactive”.
For `c1ccc2cc(CSCc3nc4ccccc4[nH]3)ccc2c1`, the outcome was “inactive”.
With `CN(C(=O)c1ccc2c(c1)OCO2)C1(C(=O)NC2CCCCC2)CCCCC1` the outcome was “inactive”.
In the case of `CC(=O)Nc1ccc(C(=O)Nc2nc(-c3cc(C)n(Cc4ccccc4)c3C)cs2)cc1`, the outcome is reported as “inactive”.
In the case of `O=C(CSc1nc2ccccc2o1)Nc1ccc(N2CCOCC2)c(Cl)c1`, the outcome is reported as “inactive”.
For `N#Cc1nc(-c2ccco2)oc1NCCCN1CCOCC1`, the outcome was “inactive”.
For `N#C/C(=C\c1c(Cl)cccc1Cl)c1nc2ccccc2[nH]1`, the outcome was “inactive”.
For `S=C(NN=C1C2CC3CC(C2)CC1C3)Nc1ccccc1`, the outcome was “inactive”.
With `C=CCNc1ncnc2c1[nH]c1ccc(C)cc12` the outcome was “inactive”.
With `Cc1ccc2[nH]c3c(NCc4ccccc4)ncnc3c2c1` the outcome was “inactive”.
With `COc1cccc(-c2nnc(SCC(=O)Nc3ccc(OC)c(OC)c3)n2N)c1` the outcome was “inactive”.
For `Cc1ccc(C=Nc2ccccc2C(N)=O)s1`, the outcome was “inactive”.
With `CC1(C)CC(=O)C=C(Nc2ccc(Br)cn2)C1` the outcome was “inactive”.
In the case of `Cc1ccc(NC(=S)NCc2cccnc2)cc1`, the outcome is reported as “inactive”.
For `S=C(NCc1cccnc1)Nc1cccc(Cl)c1`, the outcome was “inactive”.
In the case of `OC(COCc1cccs1)CN1CCN(c2ccccn2)CC1` (configuration not stated), the outcome is reported as “inactive”.
For `Cc1oc(CC(C)C)c(CN)c1C(=O)O`, the outcome was “inactive”.
For `Cc1nc(N)sc1Cc1ccc2c(c1)OCO2`, the outcome was “inactive”.
For `CC(=O)Nc1cccc(OCC(=O)Nc2ccc(F)cc2)c1`, the outcome was “inactive”.
For `CC(=O)Nc1cccc(OC(=O)c2ccoc2C)c1`, the outcome was “inactive”.
In the case of `CCN(CC)c1nc2n(c(=O)n1)CCO2`, the outcome is reported as “inactive”.
In the case of `Cc1ccccc1Nc1nc(-c2sc(NC(=O)c3cccc(Cl)c3)nc2C)cs1`, the outcome is reported as “inactive”.
In the case of `Cc1cc(O)ccc1Nc1nc2ccccc2nc1Nc1ccc(O)cc1C`, the outcome is reported as “inactive”.
With `Cc1ccc(O)c(-c2cc(-c3cccc(F)c3)n[nH]2)c1` the outcome was “inactive”.
In the case of `C=CCNC(=O)C(=O)NN=C1CCN(C)CC1`, the outcome is reported as “inactive”.
For `N#CCOC(=O)c1sccc1-n1cccc1`, the outcome was “inactive”.
For `O=C(Cc1ccccc1)Nc1cccc(N2C(=O)C=CC2=O)c1`, the outcome was “inactive”.
In the case of `Cc1ccc(C2NNC(=O)C2NC(=O)c2ccccc2)cc1` (configuration not stated), the outcome is reported as “inactive”.
For `Cc1ccc(-c2nnn(CC(=O)Nc3ccccc3-c3ccccc3)n2)c(-n2cnnn2)c1`, the outcome was “inactive”.
With `Cc1cc(Nc2ccc(Cl)cc2)nc(N)n1` the outcome was “inactive”.
With `CC(C)(C)c1nn(-c2ccccc2)c2[nH]c(=O)c(CNCc3ccco3)cc12` the outcome was “inactive”.
For `CC1(C)SC(=S)N(NC(=O)Nc2ccccc2)C1N(O)C(=O)Nc1ccccc1` (configuration not stated), the outcome was “inactive”.
With `Cc1ccc(Nc2cc(C)nc3nc(C)nn23)cc1` the outcome was “inactive”.
In the case of `COc1ccc2c(c1)cc1n2CCN2CCCN=C12`, the outcome is reported as “inactive”.
With `O=P(Cc1cc[n+]([O-])cc1)(c1ccccc1)c1ccccc1` the outcome was “inactive”.
In the case of `CCOC(=O)CCCNC(=O)COC(=O)CCC(=O)c1ccc(F)cc1`, the outcome is reported as “inactive”.
With `CCCCn1cnc2c(cnn2-c2ccc(F)cc2)c1=O` the outcome was “inactive”.
For `Cc1cccnc1NC(=O)CCCN1C(=O)c2ccccc2C1=O`, the outcome was “inactive”.
In the case of `O=C(CCN1C(=O)COc2ccccc21)NCCN1CCOCC1`, the outcome is reported as “inactive”.
In the case of `COc1cccc(/C=N/n2c(C)nc3ccccc32)c1OC`, the outcome is reported as “inactive”.
For `Nc1nc(-c2ccc(Br)cc2)cs1`, the outcome was “inactive”.
In the case of `Cc1ccc(-n2c(C)cc(-c3csc(N)n3)c2C)cc1`, the outcome is reported as “inactive”.
With `Cc1cc(-c2csc(N)n2)c(C)n1C` the outcome was “inactive”.
In the case of `NC(N)=Nc1nc(C2COc3ccccc3O2)cs1` (configuration not stated), the outcome is reported as “inactive”.
For `CN(C(=O)C1CCOC1)c1nnc(-c2ccccn2)s1` (configuration not stated), the outcome was “inactive”.
In the case of `COc1ccc(-c2cc(C(=O)Nc3cc(C)n(Cc4ccc(Cl)cc4)n3)no2)cc1OC`, the outcome is reported as “inactive”.
In the case of `COc1cc(S(=O)(=O)N2CCCCC2)ccc1NC=O`, the outcome is reported as “inactive”.
For `CC1(C)CC2CC(C)(CN2C(=O)COC(=O)c2n[nH]c(=O)c3ccccc23)C1` (configuration not stated), the outcome was “inactive”.
For `O=C1Nc2ccccc2C12OCC1(CO2)COC2(OC1)C(=O)Nc1ccccc12` (configuration not stated), the outcome was “inactive”.
For `NCCCCCc1nnc(SCc2ccc(Cl)cc2Cl)o1`, the outcome was “inactive”.
In the case of `O=C(Nc1ccc(O)cc1)c1cc2n(n1)C(C(F)(F)F)CC(c1ccco1)N2` (configuration not stated), the outcome is reported as “inactive”.
With `O=C(c1cc(-c2cccs2)nc2ccccc12)N1CCN(c2ccccc2O)CC1` the outcome was “inactive”.
With `O=C(O)CCc1nn2c3ccccc3n(CCN3CCCCC3)c2nc1=O` the outcome was “inactive”.
In the case of `Cc1ccc(Nc2cc(=O)[nH]c(=O)[nH]2)c(C)c1`, the outcome is reported as “inactive”.
In the case of `O=C(O)C1CCC(N2C(=O)C3CCCCC3C2=O)CC1` (configuration not stated), the outcome is reported as “inactive”.
In the case of `Cc1cc(C(=O)CSc2nnnn2C)c(C)n1-c1ccc2c(c1)OCCO2`, the outcome is reported as “inactive”.
With `Cc1ccc(-c2cc(C(=O)Nc3nccs3)c3ccccc3n2)o1` the outcome was “inactive”.
For `O=C(OCc1ccccc1)Oc1cncc(C(=O)O)c1`, the outcome was “inactive”.
For `C=COC(=O)CSc1snc(SCC(=O)OC)c1C#N`, the outcome was “inactive”.
In the case of `C=CCSc1ncnc2sc(C)c(C)c12`, the outcome is reported as “inactive”.
With `COc1ccc(NC(=O)CCNS(=O)(=O)c2ccc3c(c2)CCC(=O)N3)cc1` the outcome was “inactive”.
In the case of `CN1CCCC(OC(=O)c2ccc3c(c2)OCCO3)C1` (configuration not stated), the outcome is reported as “inactive”.
For `N#Cc1ccc(N=c2ssnc2Cl)cc1`, the outcome was “inactive”.
For `CC(C)(C)n1ncc2c(=O)n(CC(=O)Nc3ccc4c(c3)OCO4)cnc21`, the outcome was “inactive”.
In the case of `Cc1ccccc1Cn1c(=N)n(CC(=O)c2ccco2)c2ccccc21`, the outcome is reported as “inactive”.
With `N=c1n(CC(=O)c2ccc([N+](=O)[O-])cc2)c2ccccc2n1Cc1ccccc1` the outcome was “inactive”.
With `Cc1ccc(/C=C/c2ccc(=O)n(Cc3ccccc3Cl)n2)cc1` the outcome was “inactive”.
With `COc1ccc(-n2c(=O)c3ccccc3n(CC(=O)Nc3cc(C)on3)c2=O)cc1OC` the outcome was “inactive”.
In the case of `Cc1cc(-c2c(C)n([O-])c(C)c(C)[n+]2=O)ccc1F`, the outcome is reported as “inactive”.
With `CCOC(=O)c1ccccc1C(=O)N1CCOCCOCCOCC1` the outcome was “inactive”.
For `CCOC(=O)c1c(-c2ccc(C)o2)csc1N`, the outcome was “inactive”.
With `COc1ccc(C(=O)Nn2c(SCC(=O)N3CCC(C)CC3)nc3ccccc3c2=O)cc1` the outcome was “inactive”.
For `Cc1ccc2nc(C)c(CN3CCN(c4ccc([N+](=O)[O-])cc4Cl)CC3)n2c1`, the outcome was “inactive”.
For `Cc1ccc(NS(=O)(=O)c2ccc(N3C(=O)CCC3=O)cc2)cc1`, the outcome was “inactive”.
For `O=S(=O)(Nc1ccc2c(c1)nc1n2CCN(Cc2ccccc2)C1)c1ccc(F)cc1`, the outcome was “inactive”.
With `CSc1cccc(NC(=O)COc2cccc3ccccc23)c1` the outcome was “inactive”.
With `O=S(=O)(NC1=NCCCCC1)c1cccs1` the outcome was “inactive”.
In the case of `O=C1CSc2ccccc2N1Cc1ccc(F)cc1`, the outcome is reported as “inactive”.
With `O=C(c1ccccc1S(=O)(=O)NCc1ccccc1)N1CCCC1` the outcome was “inactive”.
In the case of `COc1ccc(C2CC(c3ccccc3)=NN2c2ccc(/C=N/NC(=O)c3ccncc3)cc2)cc1` (configuration not stated), the outcome is reported as “inactive”.
For `NC(=O)c1c(N)sc2c1CCCCC2`, the outcome was “inactive”.
For `CCOC(=O)C1=C(C)NC(=S)NC1c1ccc(OC(=O)c2ccco2)cc1` (configuration not stated), the outcome was “inactive”.
In the case of `Cn1c(C(O)c2ccc(Br)cc2)nc(Cl)c1Cl` (configuration not stated), the outcome is reported as “inactive”.
With `CN(C)C=NC(=O)c1[nH]c2ccc(Cl)cc2c1-c1ccccc1` the outcome was “inactive”.
With `Clc1ccc(OCCN2CCN(c3ncnc4sccc34)CC2)cc1` the outcome was “inactive”.
With `N[C@H](CSCc1ccccc1)C(=O)Nc1ccc([N+](=O)[O-])cc1` the outcome was “inactive”.
In the case of `O=C(Cc1ccc(Cl)cc1)NNS(=O)(=O)c1ccc([N+](=O)[O-])cc1`, the outcome is reported as “inactive”.
For `O=C(O)CCCCCN1C(=O)c2ccc(C(=O)O)cc2C1=O`, the outcome was “inactive”.
For `CCOC(=O)c1c(C)[nH]c(C)c1C(=O)CSc1ncccn1`, the outcome was “inactive”.
In the case of `COc1ccc(NC(=O)CSc2nccn2-c2ccccc2)cc1`, the outcome is reported as “inactive”.
With `COc1cc(OC)c(NC(=O)Nc2ccc(OC)c(OC)c2)cc1Cl` the outcome was “inactive”.
In the case of `O=[N+]([O-])c1nn(-c2cccc(Cl)c2)n(O)c1=NCc1cccnc1`, the outcome is reported as “inactive”.
In the case of `O=c1c(Cl)c(Cl)cnn1-c1ccccc1`, the outcome is reported as “inactive”.
With `CC1(C)CC(=O)C(C=Nc2ccc(Cl)cn2)=C(O)C1` the outcome was “inactive”.
In the case of `Cn1cccc1CC(=O)NNC(=S)Nc1ccc(Cl)cc1`, the outcome is reported as “inactive”.
In the case of `Cc1cn([C@H]2C[C@H](N=[N+]=[N-])[C@@H](CO)O2)c(=O)[nH]c1=O`, the outcome is reported as “inactive”.
For `Cc1c(C)n(Cc2ccccc2)c2ncnc(NN)c12`, the outcome was “inactive”.
With `CCOCc1nnc(NC(=O)COC)s1` the outcome was “inactive”.
In the case of `O=c1c2ccccc2nnn1Cc1ccccn1`, the outcome is reported as “inactive”.
In the case of `c1ccc(Oc2cc(-c3ccccc3)ncn2)cc1`, the outcome is reported as “inactive”.
With `Oc1ccccc1NCC(O)Cn1ccc2ccccc21` (configuration not stated) the outcome was “inactive”.
With `Cc1ccc2nc(Cc3ccc(N)cc3)[nH]c2c1` the outcome was “inactive”.
For `CCOc1ccc(S(=O)(=O)Nc2ccc(C(=O)N/N=C/c3c(C)nn(-c4ccccc4)c3N3CCCC3)cc2)cc1`, the outcome was “inactive”.
With `COc1ccccc1NS(=O)(=O)c1cccc(C(=O)N/N=C/c2c(C)nn(-c3ccccc3)c2N2CCCC2)c1` the outcome was “inactive”.
With `O=C(NC(=S)N1CCN(c2c(Cl)cccc2[N+](=O)[O-])CC1)c1cccs1` the outcome was “inactive”.
For `Cc1ccc(C(=O)N/N=C/c2ccc([N+](=O)[O-])s2)cc1`, the outcome was “inactive”.
In the case of `O=C(c1ccccc1)c1nc2ccccc2n(CCCn2c(=O)c(C(=O)c3ccccc3)nc3ccccc32)c1=O`, the outcome is reported as “inactive”.
For `CCc1cccc(C)c1NC(=S)NCc1cccn1C`, the outcome was “inactive”.
For `COc1cccc2[nH]c3c(N4CCN(Cc5ccc6c(c5)OCO6)CC4)ncnc3c12`, the outcome was “inactive”.
With `O=C(NCc1ccco1)C1CC(=O)N(CCc2ccccc2)C1` (configuration not stated) the outcome was “inactive”.
With `N#C/C(=C\c1ccc(F)c(F)c1)C(=O)NC1CCCCC1` the outcome was “inactive”.
In the case of `CCSc1nc(C2CC2)cc(-c2cccs2)c1C#N`, the outcome is reported as “inactive”.
